Consider 26 compounds from PubChem BioAssay (NCI).

This is part of a sample that, as a whole, favours compounds with a hit. Of some 83,000 tested, about 20% had one in any assay.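 Results are percent growth after 48 hours of single-concentration exposure. 100 means growth as in untreated cells, lower positive values show inhibition; negative values down to -100 show cell death.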 Unmarked numbers belong to inactive results. Activity calls are given as the source filed them. How the source made its calls: active means growth percent below 10; inactive means the rest.

The assay deals with HL-60(TB) leukemia. Description: NCI-60 one-dose screen, 48 h (100 = growth as untreated, 0 = no growth, -100 = all killed). The conditions noted are these: 10 µM unless noted.
Consider `COc1ccc(C(=O)C2C(C#N)C(C#N)C3c4ccccc4C=CN23)cc1` (stereo unspecified), for which the growth is 94.7%.
To `CCOc1ccc(/C=C\C(=O)O)cc1` belongs 82.9%.
The same measure for `COc1cc(NS(=O)(=O)c2ccc(N)cc2)ncn1`: 105%.
The same measure for `COc1ccc(/C=C(/C(=O)c2ccc(Cl)cc2)C(=O)C(F)(F)F)cc1`: 106%; for `c1ccc(Oc2c3ccccc3nc3ccccc23)cc1`: -16.4% (active).
Regarding `N=c1c(C(=O)OCc2ccccc2)ncc(CCl)n1O`, the growth was 81.4%.
The same measure for `N[C@H]1CCC[C@@H]1NCCCCN1C(=O)c2cccc3cc([N+](=O)[O-])cc(c23)C1=O`: 29.4%; for `O=c1cc(N2CCOCC2)oc2c(-c3ccc4c(c3)OCCO4)csc12`: 4.41% (active); for `CC(C)=C(NC(=O)c1ccccc1)C(=O)O`: 110%.
To `Cc1cnc(Nc2ccc(N3CCN(C)CC3)cc2)nc1Nc1ccc(Cl)c(NS(=O)(=O)C(C)(C)C)c1` belongs -13.4% (active); to `CN=C1C=C/C(=N/N=c2/ccn(O)cc2C)C=C1C`, 75.6%; to `CCCCCN(CCCCC)C(C)C(O)c1ccc2cc(Cl)c3ccccc3c2c1` (stereo unspecified), 105%.
For the compound `COc1ccc(Cn2cnc3cc(C(=O)Nc4cccc5ccccc45)ccc32)c(OC)c1`, the growth is -33.3% [30 µM] (active).
To `CC1=C(C(=O)Nc2nc(-c3ccc(Cl)cc3)cs2)[C@H](c2ccc(O)cc2)NC(=O)N1` belongs 98.7%.
The same measure for `NNC(=O)CCCCl`: 102%.
On to `Cc1ccc(-c2cc(-c3ccc(C)cc3)nc(NCCNc3ccnc4cc(Cl)ccc34)n2)cc1`, for which the growth was -44.6% (active).
Take `CCOc1cc2ncc(C#N)c(Nc3ccc(OCc4cccc(F)c4)c(Cl)c3)c2cc1NC(=O)CCCCC1CCSS1` (stereo unspecified): the growth was 108%.
The same measure for `Cn1ccnc1C(=O)/C=C/c1ccc(CC(=O)Nc2ccc(Cl)cc2)cc1`: 5.24% (active).
To `CCC(CC)NCCCCCNc1cc(OC)cc2cccnc12` belongs 110%; to `NNC(=O)CNC(=O)Nc1n[nH]c(=S)s1`, 107%; to `CCC(C)(CC)c1ccc(O)c(C)c1`, 105%.
To `N=C(N)c1ccc(-c2cc(Cl)cc(Cl)c2)cn1` belongs 98.1%.
On to `Nc1ncnc(N)c1NC(=O)c1ccc(OCc2ccccc2)cc1`, for which the growth is 108%.
To `Cc1ccc(OC2=C(C#N)C(=N)N3C(=NN2)Sc2c(C)ccc(C)c23)cc1` belongs 109%; to `COc1ccc(/C=C(/C(=O)N2CCNCC2)c2cc(OC)c(OC)c(OC)c2)cc1O`, -37.7% (active); to `NC(N)=N/N=C(/c1ccccc1)c1ccc(N)cc1`, 98.1%.
